Assay outcomes from PubChem BioAssay.
In the library only some 3.8% were active in any assay of this set; here they are far more common.
NTR1 agonist = NTR1 (human) agonism. NTR1-U2OS beta-arrestin-GFP spot imaging, agonist mode. 330,000 tested, 0.17% active. activation, % at 20 µM;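 active = activation at or above 40% of the spot to cytoplasm intensity ratio, with at least 20 cells analyzed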;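 note: 0% = DMSO without peptide and 100% = 100 nM NTR1 peptide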
Target sequence (P30989 whole entry, looked up): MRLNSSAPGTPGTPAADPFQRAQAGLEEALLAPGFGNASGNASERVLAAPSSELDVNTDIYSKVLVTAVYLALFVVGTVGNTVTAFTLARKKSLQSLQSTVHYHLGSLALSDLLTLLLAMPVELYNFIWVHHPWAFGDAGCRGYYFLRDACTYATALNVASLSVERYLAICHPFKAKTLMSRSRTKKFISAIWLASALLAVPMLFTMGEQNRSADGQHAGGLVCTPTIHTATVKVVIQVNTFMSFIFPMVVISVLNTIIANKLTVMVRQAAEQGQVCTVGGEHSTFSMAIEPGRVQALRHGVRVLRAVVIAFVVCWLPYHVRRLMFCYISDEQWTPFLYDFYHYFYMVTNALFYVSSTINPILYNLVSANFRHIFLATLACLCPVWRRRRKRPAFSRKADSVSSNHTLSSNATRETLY
Jurkat NFkB inh = lowers PMA/ionomycin-induced NF-kB signal in Jurkat cells; PMA/ionomycin-induced NF-kB luciferase reporter, luminescence; inhibition, % at 4 µM; 330,000 tested, 0.53% active; AID 435003; in the data active = inhibition above about 50%
Bfl-1 A1 inh = inhibitors of the anti-apoptotic protein A1, read as caspase activation | AID 2462 | 330,000 tested, 0.066% active | caspase activation, % (no concentration beside the values) | MEF A1-2A-BIM cells, Caspase-Glo 3/7 luminescence, 3 h; percent of clofoctol response, vehicle zero;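 active = over half of replicate activation scores above 10%, or exactly half above 10 with the replicate mean above 10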
Mdm2-MdmX inh = human Mdm2/MdmX binding inhibition; SaOS-2 split-luciferase Mdm2/MdmX complementation, luminescence; inhibition, % at 8 µM; 330,000 tested, 3% active; AID 485346;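 active = inhibition of at least 50% at 8 µM in the primary screen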
Beta cell apopt = blocks beta cell apoptosis. 300,000 tested, 0.8% active. protection from apoptosis, % (no concentration beside the values). INS-1E cytokine-induced death, ATP luminescence, 48 h; percent of positive-control rescue, neutral wells zero;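 active = Every replicate reaches about 75%, or at least half do and their mean reaches it too, limit read from the data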;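 note: 0% = cytokine-treated negative control wells and 100% = positive control rescue; higher means more ATP so stronger rescue from cytokine killing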
697 NFkB inh = lowers PMA/ionomycin-induced NF-kB signal in 697 B cells; 330,000 tested, 0.33% active; 697 B-cell NF-kB luciferase reporter, 16 h; inhibition, % at 4 µM; AID 435022; in the data active = inhibition above about 35%
Jurkat NFkB conf = lowers PMA/ionomycin-induced NF-kB signal in Jurkat cells; shares compounds with Jurkat NFkB inh; Jurkat NF-kB luciferase, 16 h; inhibition, % at 4 µM; 2,700 tested, 27% active; AID 435020;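 active = inhibition reaching about 45% at 4 µM in either replicate, limit read from the data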;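 note: plate controls were PMA/ionomycin stimulated DMSO wells for no effect and unstimulated DMSO wells for full effect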
Numbers without * were called inactive; u = inconclusive; x = no result shown.

SMILES | NTR1 agonist | Jurkat NFkB inh | Bfl-1 A1 inh | Mdm2-MdmX inh | Beta cell apopt | 697 NFkB inh | Jurkat NFkB conf
Cc1c(C(=O)OCC(=O)NCc2ccco2)cccc1[N+](=O)[O-] | -1.3 | 1.9 | 0.1 | -12.5 | -3.6 | 15.5 | x
COc1cccc(COC(=O)c2sc3nc4n(c(=O)c3c2C)CCC4)c1OC | 7.0 | -17.9 | -0.5 | -13.7 | 0.5 | -3.2 | x
CCC(O)C1CCN(C(=O)c2cc(COc3ccc4ncccc4c3)on2)CC1 (stereo not given) | 11.0 | 56.2* | 0.1 | 14.7 | 105.8* | -6.1 | 67.4*
Cc1ccsc1/C=C/c1ccc2ccccc2n1 | 0.9 | -164.6 | 0.6 | -90.1 | 13.5 | -161.6 | -105.1
COc1ccc(N2CC(C(=O)Nc3ccccc3N3CCCC3)CC2=O)c(OC)c1 (stereo not given) | -0.2 | 57.9* | u | 48.5 | -0.3 | -7.9 | 12.6
Cc1ccsc1C(=O)N(C)C1CCS(=O)(=O)C1 (stereo not given) | -0.1 | 6.3 | -0.6 | -9.6 | 2.5 | 19.2 | x
Cc1nc(NC(=O)c2csc3ccccc23)sc1C | 0.9 | -164.7 | -4.0 | -201.9 | 23.9 | -145.3 | -128.8
COC(=O)c1ccc(Oc2cc(C)nc(SC)n2)cc1 | -0.3 | 55.5* | 0.6 | 38.8 | -0.3 | -48.0 | 42.3
Cc1ccc(O)c(NC(=O)C2CC(c3c(F)cccc3Cl)=NO2)c1 (stereo not given) | -0.5 | 51.0* | -0.5 | 6.1 | 2.1 | -14.9 | 14.1
Cc1ccccc1NC(=O)CSc1nc(Nc2ccccc2)nc(N2CCOCC2)n1 | 2.7 | 9.7 | 0.0 | 19.6 | -2.5 | 16.5 | x
CCOC(=O)N/N=C/c1c(C)nn(-c2cccc(C(F)(F)F)c2)c1Cl | -1.6 | 51.2* | -0.2 | 35.0 | 35.4 | -43.9 | 46.5
Cc1ccc(S(=O)(=O)N2CCOCC2)cc1C(=O)OCC(=O)c1c(N)n(C)c(=O)n(C)c1=O | -0.8 | -3.1 | -0.2 | 15.4 | -0.5 | 6.5 | x
COc1ccccc1C(=O)NNC(=O)CN1C(=O)c2ccccc2C1=O | -0.8 | 10.0 | -0.4 | -8.5 | -6.3 | 8.1 | x
COc1cccc(-c2cc(C(=O)Nc3cc(C)n(Cc4ccc(Cl)cc4)n3)no2)c1 | 3.3 | 61.0* | -1.4 | 31.4 | 3.3 | 28.2 | 41.9
CCOc1ccccc1OCC(=O)NN=C1CCCC(=O)C1 | 0.3 | 4.4 | -0.4 | 2.2 | -3.6 | 6.7 | x
COc1cccc(C(=O)/C=C/Nc2cccc(O)c2)c1 | -0.5 | -198.5 | -11.0 | -256.5 | -2.7 | -62.4 | -181.9
Cc1cc(OCC(=O)N2CCN(c3ccc(F)cc3)CC2)c2c(C)cc(=O)oc2c1 | 2.0 | 5.4 | 1.3 | 41.4 | 7.5 | -1.3 | x
O=C(Nc1cccc(S(=O)(=O)N2CCCC2)c1)c1ccc(Cl)nc1 | 1.3 | 63.3* | 0.4 | 47.8 | 4.1 | -39.5 | 31.9
CCOc1ccc(-c2nc(-c3cccnc3)no2)cc1 | 1.9 | -99.3 | -14.8 | -99.2 | 3.2 | -219.5 | x
O=C(Nc1ccccc1NC(=O)c1csnn1)c1csnn1 | -1.3 | 12.9 | 2.0 | 4.9 | x | -0.3 | x
CSc1ccc(/C=N/NC(=O)c2sccc2C)cc1 | 5.1 | -159.4 | -8.7 | -197.7 | 22.2 | -187.1 | -93.2
Cc1cc(NC(=O)Nc2ccccc2[N+](=O)[O-])n(C)n1 | 0.1 | 1.1 | -0.2 | -19.8 | -0.7 | 13.8 | x
COc1ccc(C(C)NC(=O)Nc2ccc(C(C)=O)cc2)cc1OC (stereo not given) | 0.0 | -39.1 | -0.7 | 7.5 | -4.6 | -23.3 | x
Cc1ccc(-c2nc3cc(N)ccc3o2)cc1Br | 1.7 | -159.7 | -5.7 | -125.9 | 0.9 | -140.2 | -88.0
COc1cccc(-c2sc3ccc(OC)cc3c2C#CC2(O)CCCCC2)c1 | 14.2 | -21.5 | -0.3 | 20.5 | -13.9 | -4.5 | x
SMILES | NTR1 agonist | Jurkat NFkB inh | Bfl-1 A1 inh | Mdm2-MdmX inh | Beta cell apopt | 697 NFkB inh | Jurkat NFkB conf
COc1c(O[C@@H]2O[C@H](CO)[C@@H](O)[C@H](O)[C@H]2O)cc2c(c1OC)-c1ccc(SC)c(=O)cc1C(NC(C)=O)CC2 (stereo not given in full) | 2.2 | 4.4 | x | -5.0 | x | 20.3 | x
CC(C)(C)NC(=O)C(OC(=O)c1ccco1)c1ccc(Cl)cc1 (stereo not given) | -0.4 | -2.1 | 0.4 | 8.2 | -4.0 | 11.6 | x
COc1ccc(OC)c(S(=O)(=O)Nc2cc(OC)c(Cl)cc2OC)c1 | 2.2 | 15.8 | 1.3 | 10.8 | -1.1 | 7.2 | x
Cc1ccc(C)c(OCCC(=O)OCc2csc(CC(=O)Nc3ccccc3C)n2)c1 | 1.7 | 5.1 | x | 3.0 | x | -0.9 | x
COc1cc(/C=C/C(=O)c2ccc(C)c([N+](=O)[O-])c2)cc(OC)c1O | 30.2 | 26.5 | -0.4 | 42.1 | x | 19.3 | x
COc1ccc([C@@H]2[C@@H]3C(=O)N(C(C)(C)C)C(=O)[C@@H]3[C@]3(Cc4ccc(Cl)cc4)C(=O)N(c4cccc(F)c4)C(=O)N23)cc1 | -2.9 | 1.6 | -0.5 | 5.3 | 12.8 | 15.6 | x
O=C(NCc1ccco1)C1CC(c2c(Cl)cccc2Cl)=NO1 (stereo not given) | -0.5 | 9.9 | 2.8 | 2.1 | -5.5 | 1.2 | x
COc1ccc(C(=O)Nc2ccc([N+](=O)[O-])cn2)c(OC)c1 | 1.3 | -167.3 | -3.4 | -98.3 | -2.9 | -222.9 | -94.8
CN(CC(=O)Nc1cccc(F)c1)CC(=O)N1CCc2ccccc21 | -1.7 | -2.1 | 0.4 | 29.6 | 1.3 | 12.0 | x
COc1cccc([C@@H]2Oc3ccc(OC)cc3C(=O)[C@H]2O)c1 | 0.1 | -156.6 | -2.7 | -2.7 | 20.1 | -139.8 | -97.8
Cc1cc(NC(=O)C(C)SCC(=O)OCC(=O)N(Cc2ccccc2)C(C)(C)C)no1 (stereo not given) | -0.1 | 2.7 | 0.3 | 8.3 | -8.3 | 0.9 | x
CCc1ccc(NC(=O)c2cc(C(C)C)on2)cc1 | 4.0 | -215.2 | -3.0 | -130.5 | -7.6 | -154.5 | -128.2
Cc1ccn(CCC(=O)NC2CC(C)(C)Cc3c2cnn3-c2ccccc2C)n1 (stereo not given) | 0.1 | 9.2 | -0.8 | -0.2 | -4.2 | 5.8 | x
CN1CCN(c2ccc(NC(=O)CSc3ccccc3)cc2F)CC1 | -0.4 | -154.8 | -0.1 | -26.0 | 6.1 | -159.2 | -51.1
Cc1c(C(=O)O)[nH]c2c1C(=O)CC(c1ccc(C(C)(C)C)cc1)C2 (stereo not given) | 2.3 | -0.2 | -1.0 | -8.8 | -4.9 | -12.1 | x
CCc1ccc(NC(=O)C(=O)NCCN2CCN(S(=O)(=O)c3ccccc3)CC2)cc1 | -0.5 | 14.3 | 0.1 | 30.0 | -0.2 | 3.4 | x
O=C(Nc1nc2ccccc2c(=O)s1)c1ccco1 | 1.3 | 64.2* | -0.3 | -4.4 | -3.8 | 31.0 | 21.3
Cc1cc2c(cc1S(=O)(=O)Nc1ccc(OC(F)(F)F)cc1)OCC(=O)N2 | 2.3 | -0.1 | x | 34.6 | x | -8.6 | x
CC(C)Oc1ccc(S(=O)(=O)N2CCCCC2)cc1NC(=O)CN1C(=O)NC(C)(C2CC2)C1=O (stereo not given) | 0.9 | 0.7 | 0.1 | -6.4 | 6.5 | 6.4 | x
COCCCn1c(=O)/c(=C\c2ccccc2OC(F)F)s/c1=C(/C#N)C(=O)NCCOC | 1.5 | -7.1 | -0.6 | 17.0 | -0.6 | -25.8 | x
Cc1cc2c(cc1C)C(c1cc(Br)ccc1F)CC(=O)N2 (stereo not given) | 8.4 | 57.1* | 0.2 | 39.5 | -3.1 | -27.0 | 16.1
